This is one part of a sample in which hits are shown more often than they occur.
Pf Dd2 inh – qHTS Primary assay for Inhibitors of Plasmodium falciparum Dd2 growth in vitro; AID 1347417, 2020; P. falciparum Dd2 growth, SYBR Green, 72 h; 120,000 tested, 4.3% active; Potency, µM (highest dose often 28.9 µM), for the others: top-dose activity, negative = inhibition, actives largely listed as inhibitors; active = well fitted inhibition curve with a large enough effect;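 note: plate controls were DMSO vehicle for no effect and reference drug for full effect; nearly all actives have a fitted effect of over 65% in size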
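Readout: SYBR Green fluorescence, 485 nm excitation, 535 nm emission, after ~16 h lysis at 37C. Before that, Dd2-infected red cells (2.5% hematocrit) grew 72 h with compound, 29 uM top final concentration.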
* marks the source's active call; other numbers are inactive results; ! = not confirmed by another sample; [ ] = remark or other dose. Potency is the fitted concentration of half-maximal effect.

How did Cc1ccc(-c2nc(-c3nnn4c3COC(c3ccccc3Cl)C4)no2)cc1 (configuration not stated) do in these assays?
Pf Dd2 inh: -9%

How did Cc1cc(C)n(CCC(=O)NC2CCCN(c3cc(-c4ccc(Cl)cc4)[nH]n3)C2)n1 (configuration not stated) do in these assays?
Pf Dd2 inh: inactive

How did O=C(NCc1ccncc1)C1CN(S(=O)(=O)c2cccc(Cl)c2)CC12CCOCC2 (configuration not stated) do in these assays?
Pf Dd2 inh: -18%

Results for O=C(CCC1N=C2c3ccccc3N=C(SCC(=O)Nc3ccccc3F)N2C1=O)NCc1cccs1 (configuration not stated) ?
Pf Dd2 inh: -27%

What do the screens show for `Cc1ncsc1CN1C(=O)CO[C@H](c2ccc(NC(=O)C3CCC3)cc2)[C@H]1CO`?
Pf Dd2 inh: -4%[44.1 µM]

How did CCCNC(=O)N1CCOc2ccc(CN3CCc4ccccc4C3)cc2C1 do in these assays?
Pf Dd2 inh: -15%

Results for Cc1cccc(Cn2c(=O)n(Cc3ccccc3)c(=O)c3oc4ccccc4c32)c1 ?
Pf Dd2 inh: -7%

Results for COc1cccc(N2C(=O)NC(=NC3CCCCC3)C23CCCN([S+](=O)([O-])c2cccc(C(F)(F)F)c2)C3)c1 (configuration not stated) ?
Pf Dd2 inh: 13µM*

How did Cc1ccc(CNC(=O)CCCCn2c(=O)c3ccccc3n(Cc3ccc(C)cc3)c2=O)cc1 do in these assays?
Pf Dd2 inh: inactive

Results for COc1ccc(CNC(=O)c2nnn3cc(C)[nH]c(=O)c23)cc1 ?
Pf Dd2 inh: -28%

How did c1ccc(CN2CCCC3(CC(c4ccccn4)=NO3)C2)cc1 (configuration not stated) do in these assays?
Pf Dd2 inh: -4%

How did O=C(CN1CCOCC1)N1CCNc2cnc(Nc3ccc(-n4ccnc4)cc3)nc2C1 do in these assays?
Pf Dd2 inh: 12%[44.1 µM]

What do the screens show for `CN1Cc2ccc(NCc3ccccc3)nc2C(C)(C(=O)NCCc2cnc[nH]2)C1` (configuration not stated)?
Pf Dd2 inh: inactive

How did CCOc1ccccc1C1NC(=O)N(CC(=O)Nc2cccc(C#N)c2)C2=C1C(=O)OC2 (configuration not stated) do in these assays?
Pf Dd2 inh: -14%

How did Cc1ccc2nc(C3CCCN(CC4CCCC4)C3)[nH]c(=O)c2c1 (configuration not stated) do in these assays?
Pf Dd2 inh: 8.9µM*!

How did O=C(c1ccoc1)N1CCC(Cc2nc(C3CCOCC3)no2)CC1 do in these assays?
Pf Dd2 inh: 9%

What do the screens show for `Cc1cccc(C)c1Nc1c(-c2cccs2)nc2ncccn12`?
Pf Dd2 inh: -13%

Results for Cc1cc(C)cc(NC(=O)N(C)CC2CCOCC2)c1 ?
Pf Dd2 inh: 5%

Results for O=C(COc1ccccc1)NCC(=O)N1CCCCCCNC(=O)CC1c1ccccc1 (configuration not stated) ?
Pf Dd2 inh: -2%

How did COCCN1CC2CN(C(=O)CCCc3ccccc3)CC(C1)O2 do in these assays?
Pf Dd2 inh: 11µM*

How did CCOc1ccccc1CN1CCCCCNC(=O)CC1c1ccccc1 (configuration not stated) do in these assays?
Pf Dd2 inh: 7.9µM*

How did Cc1ccc(-c2nc(CNC(=O)[C@@H]3CCC[C@H](N)C3)[nH]c2-c2ccccn2)cc1 do in these assays?
Pf Dd2 inh: 10µM*

What do the screens show for `CN1[C@@H](CCC(=O)NCc2cccnc2)CNC(=O)[C@@H]2[C@H]1CCN2Cc1ccc(O)cc1`?
Pf Dd2 inh: 22%

How did Cc1ccc(CN2CCc3nn(Cc4ccccc4)c(=O)n3CC2)nc1 do in these assays?
Pf Dd2 inh: inactive

Results for CN1CC(c2ccccc2)CC2(CCN(C(=O)CCCn3ccnc3)CC2)C1 (configuration not stated) ?
Pf Dd2 inh: 13µM*

What do the screens show for `Cn1ncc2c(C(=O)NCC3CC3)cc(-c3cccnc3)nc21`?
Pf Dd2 inh: 13µM*

How did COc1ccc(CNC(=O)Cn2nc3n(c2=O)CCCC3)cc1 do in these assays?
Pf Dd2 inh: 38%

What do the screens show for `CC(C)(C)c1coc([C@@H]2COCCN2Cc2ccc(C(=O)O)cc2)n1`?
Pf Dd2 inh: 1%[44.1 µM]

What do the screens show for `COc1cc2c(cc1OC)C(COc1cc(C)cc(C)c1)N(C(=O)c1ccc(S(=O)(=O)N3CCCC3)cc1)CC2` (configuration not stated)?
Pf Dd2 inh: 3.2µM*

How did NCc1ccc(-c2nc(C3CCOC3)nn2Cc2ccccc2)cc1 (configuration not stated) do in these assays?
Pf Dd2 inh: 4.5µM*

What do the screens show for `O=C(c1ccco1)N1CC[C@@H]2[C@@H](CCC(=O)N2CCC2=CCCCC2)C1`?
Pf Dd2 inh: -22%

What do the screens show for `CS(=O)(=O)CCN1CCN(C(=O)c2cccc(-c3ncc[nH]3)c2)CC1`?
Pf Dd2 inh: 11%

How did CCCCN(C)CC(O)Cn1cc(/C=C/C(=O)c2ccc(C)cc2)c2ccccc21 (configuration not stated) do in these assays?
Pf Dd2 inh: 2.5µM*

How did Cc1cc2c(c3oc(=O)c4ccccc4c13)CN(Cc1ccc(F)cc1)CO2 do in these assays?
Pf Dd2 inh: 0.79µM*

Results for COc1ccc(-c2ccc3nnc(CNC(=O)c4ccc(OC)nc4OC)n3n2)cc1 ?
Pf Dd2 inh: inactive

What do the screens show for `C[C@H]1[C@@H]2[C@H]3OC(=O)[C@@H](C)[C@@H]3CC[C@@]2(C)CC[C@@H]1NC(=O)C1CCCCC1`?
Pf Dd2 inh: inactive

How did Cc1cnc(CCNC(=O)c2ccc(C#N)cc2)n1C1CCC1 do in these assays?
Pf Dd2 inh: -23%

How did O=C([C@H]1C[C@@H](F)CN1S(=O)(=O)Cc1ccc(Cl)cc1)N1CCOCC1 do in these assays?
Pf Dd2 inh: inactive

How did COc1ccc(N2CCN(C(=O)Cn3ccn4nc(-c5ccccc5)c(CO)c4c3=O)CC2)cc1 do in these assays?
Pf Dd2 inh: inactive

How did CC(=O)N1C[C@@H]2CCCN3CCC[C@@H]([C@H]23)[C@H]1CCCC(=O)NCCN(C)C1CCCCC1 do in these assays?
Pf Dd2 inh: inactive

Results for CC(C)n1ccnc1CN1CCC2(CCCO2)CCC1=O (configuration not stated) ?
Pf Dd2 inh: 5%

Results for CCOC(=O)C[C@@H]1C[C@@H](C(C)C)[C@H](CNC(=O)C2CC2)C=C1C ?
Pf Dd2 inh: -16%[44.1 µM]

How did Cc1cccc(CC(=O)N2CCC(c3nn(C)c4c3COCC4)CC2)c1 do in these assays?
Pf Dd2 inh: inactive[5.79 µM]

Results for Cc1nn(C)c(C)c1CCCN(C)C(=O)C1N(C(C)C)C(=O)C12CCCC2 (configuration not stated) ?
Pf Dd2 inh: -6%

What do the screens show for `CCNCc1ccc(-c2ccc(F)cc2)o1`?
Pf Dd2 inh: inactive

How did Cc1cc(C)cc(C(=O)Nc2ccc(-c3nnc4n3CCCC4)cc2)c1 do in these assays?
Pf Dd2 inh: inactive

What do the screens show for `Cn1cc(-c2cc(=O)c3ccnc(-c4cccc5[nH]ccc45)c3o2)cn1`?
Pf Dd2 inh: inactive

Results for CN(C)CCN(C)[C@@H]1[C@H](O)[C@H](CO)O[C@@H]1CNCc1cccc(Cl)c1 ?
Pf Dd2 inh: -3%

Results for Cc1c(C(C)NC(=O)C(=O)c2ccco2)cnn1-c1cccc2ccccc12 (configuration not stated) ?
Pf Dd2 inh: 23%

How did Nc1nc2c(s1)C(c1cccc(F)c1F)CC(=O)N2 (configuration not stated) do in these assays?
Pf Dd2 inh: inactive

What do the screens show for `Cc1cccc(CSc2nc3cc(C(=O)NC4CCCC4)ccc3c(=O)n2Cc2ccccc2)c1`?
Pf Dd2 inh: 18%

How did Cn1cnnc1CC1CCCN(C(=O)c2ccccc2)C1 (configuration not stated) do in these assays?
Pf Dd2 inh: 12%

Results for COc1ccc(C(=O)N2CCC(N3C(=O)C(O)C34CCCCC4)CC2)cc1F (configuration not stated) ?
Pf Dd2 inh: -5%

Compound activity as filed in PubChem BioAssay.
